# Screening data deposited in PubChem by Johns Hopkins Ion Channel Center.
# The list is not random: actives were taken first. Their share in the collection is about 1.6%.
# KCNQ2 block: rat KCNQ2 potassium channel inhibitors, primary screen, cell-based, CHO-K1, FluxOR thallium flux, B-score; Potassium voltage-gated channel subfamily KQT member 2 (Rattus norvegicus), O88943; hit rate 1.1% among 310,000; AID 2156, 2009; 20 min; hits give low values; B-score at 10 µM;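 active = fluorescence ratio B-score at most minus 3 library SDs, with starting brightness B-score within 2 library SDs, cut at about -5.5 in these data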
# Target sequence (O88943 whole entry, looked up): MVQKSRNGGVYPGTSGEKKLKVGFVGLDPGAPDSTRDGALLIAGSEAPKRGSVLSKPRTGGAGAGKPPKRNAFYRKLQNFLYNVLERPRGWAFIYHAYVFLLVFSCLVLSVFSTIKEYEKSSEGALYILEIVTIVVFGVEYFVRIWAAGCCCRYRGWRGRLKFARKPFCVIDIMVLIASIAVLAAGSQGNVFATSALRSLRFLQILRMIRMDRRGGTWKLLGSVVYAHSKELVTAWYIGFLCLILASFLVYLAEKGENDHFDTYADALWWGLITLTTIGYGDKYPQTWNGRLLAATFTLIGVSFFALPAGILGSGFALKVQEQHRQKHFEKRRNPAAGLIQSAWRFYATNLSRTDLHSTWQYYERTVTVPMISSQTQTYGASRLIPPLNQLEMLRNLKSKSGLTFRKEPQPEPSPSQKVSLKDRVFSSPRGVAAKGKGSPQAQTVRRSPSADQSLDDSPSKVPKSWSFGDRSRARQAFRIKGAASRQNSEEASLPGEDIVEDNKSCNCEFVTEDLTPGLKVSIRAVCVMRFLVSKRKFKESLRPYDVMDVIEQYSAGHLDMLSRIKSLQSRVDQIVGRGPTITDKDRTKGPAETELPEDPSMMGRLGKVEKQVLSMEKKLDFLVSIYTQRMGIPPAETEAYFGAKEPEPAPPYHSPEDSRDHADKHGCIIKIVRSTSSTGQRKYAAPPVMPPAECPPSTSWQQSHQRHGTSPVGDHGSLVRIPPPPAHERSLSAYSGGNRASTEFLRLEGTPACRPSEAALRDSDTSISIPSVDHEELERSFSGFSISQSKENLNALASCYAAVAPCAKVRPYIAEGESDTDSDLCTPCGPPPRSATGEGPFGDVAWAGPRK
# KCNQ2 pot: potentiators of rat KCNQ2 potassium channel; hit rate 0.54% among 310,000; B-score at 10 µM; AID 2239, 2010; Potassium voltage-gated channel subfamily KQT member 2 (Rattus norvegicus), O88943; CHO-K1 KCNQ2, FluxOR thallium flux fluorescence; hits give high values;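 active = fluorescence ratio B-score at least 3 SD of library B-scores, with initial fluorescence B-score within 3 of them, cut at about 5.3 in these data; same plate scores as AID 2156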;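 note: B-score of peak minus minimum over baseline fluorescence ratio after K+ and Tl+ stimulus; positive B-score means potentiation of KCNQ2 with more thallium influx and brighter signal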
# Kir21 conf inh: mouse Kir2.1 channel blockers, retest, confirmation, cell-based, FluxOR thallium flux, duplicate. hit rate 41% among 2,300. Kir2.1-expressing cells, FluxOR thallium flux fluorescence; hits give low values. Tl flux remaining, % of negative control (hits give low values), % at 10 µM. AID 2032, 2009. shares compounds with KCNQ2 pot;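 active = Primary-screen hit whose thallium flux fell at least 3 control SD below untreated wells in both duplicates, with normal baseline fluorescence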;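 note: 0% = blank wells without stimulus and 100% = stimulated no-compound controls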
# HEK293 ctr: alters thallium flux in parental HEK293 cells, Kir2.1 counter-screen; AID 2105; FluxOR signal as % of negative control (100 = no effect), % at 10 µM; hit rate 19% among 2,300; FluxOR thallium flux fluorescence; 0% = unstimulated blank wells; shares compounds with KCNQ2 pot;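 active = dye signal at least 3 control SD above or below untreated wells in both duplicates, raw fluorescence within 3, either direction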;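 note: percent is based on the flux ratio of peak minus minimum fluorescence over baseline F0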
# CHO-K1 Tl ctr: nonspecific thallium flux increase in parental CHO-K1, confirmation, counter-screen for KCNQ2 potentiator project, cell-based, FluxOR thallium flux, duplicate. shares compounds with KCNQ2 pot. parental CHO-K1 cells, FluxOR thallium flux fluorescence; zero = vehicle mean+3SD, 100% = vehicle-minus-blank window. activity increase over 3SD of controls, % at 10 µM. hit rate 43% among 1,200;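 active = signal rise of at least 3 SD above the untreated control mean, in both duplicate wells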;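 note: counter screen of KCNQ2 potentiator hits so any rise reflects channel-independent effects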
# KCNQ1 pot spec: human KCNQ1 channel potentiation off-target, confirmation, selectivity assay for KCNQ2 potentiator project, cell-based, CHO, FluxOR thallium flux; CHO KCNQ1 stable, FluxOR thallium flux fluorescence; beyond 3SD, as % of vehicle-control signal; shares compounds with KCNQ2 pot; AID 2283, 2010; activation over 3SD threshold, % at 10 µM; hit rate 28% among 1,200;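 active = fluorescence ratio rise of at least 3 SD of vehicle wells above their mean, in both replicate wells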;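 note: 0% = vehicle mean plus 3 SD and 100% = vehicle minus unstimulated blank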
# KCNQ2 pot confirm: rat KCNQ2 channel potentiators, confirmation, cell-based, CHO, FluxOR thallium flux, duplicate | potentiation, less the hit threshold, % at 10 µM | hit rate 68% among 1,200 | CHO-KCNQ2 cells, FluxOR thallium flux fluorescence | shares compounds with KCNQ2 pot | AID 2287, 2010;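 active = fluorescence ratio rising 3 SD or more over the vehicle control mean in both replicates, plus primary screen hit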;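 note: peak minus minimum thallium fluorescence divided by baseline after K/Tl stimulus; 0% = vehicle mean plus 3 SD and 100% = vehicle minus unstimulated blank difference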
# Kir2-1 sel: mouse Kir2.1 channel activation off-target, confirmation, selectivity assay for KCNQ2 potentiator project, cell-based, HEK293, FluxOR thallium flux; shares compounds with KCNQ2 pot; HEK293 Kir2.1, FluxOR thallium flux fluorescence; activity over 3SD threshold, % at 10 µM; hit rate 2% among 1,200; AID 2345, 2010;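 active = fluorescence ratio rise of at least 3 SD above the vehicle-control mean, seen in both replicates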;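 note: 0% = vehicle mean plus 3 SD and 100% = vehicle minus no-stimulus blank window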
# KCNQ2 W236L MoA: potentiators of retigabine-insensitive KCNQ2 W236L, mechanism study for KCNQ2 potentiator project, cell-based, rat KCNQ2 W236L, CHO, automated patch clamp | shares compounds with KCNQ2 pot | automated patch clamp current | current increase over 3SD of negative controls (%), hits give high values, % at 25 µM | hit rate 10% among 940 | AID 2558, 2010;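 active = current increase at least 3 SD of the untreated controls above them in both duplicate recordings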
# Numbers without * were called inactive; i = inactive; / = not tested or not shown.
SMILES,KCNQ2 block,KCNQ2 pot,Kir21 conf inh,HEK293 ctr,others
N/C(=N\OC(=O)CCC1CCCC1)c1ccc([N+](=O)[O-])cc1,i,0.44,/,/,
O=C(Nc1cnn(C23CC4CC(CC(C4)C2)C3)c1)c1cc(-c2ccccc2)on1,i,0.83,/,/,
CCn1c(CCNC(=O)c2ccc(OC)cc2)nnc1SCc1ccc(Cl)c(Cl)c1,i,/,67.0%*,i,
COCCCNC(=O)c1cc(Nc2ccc(OC)cc2OC)nc2ccccc12,i,0.01,/,/,
O=S(=O)(c1ccc(N2CCN(CCO)CC2)nc1)N1CCOCC1,i,/,/,/,
O=c1[nH]c(=S)[nH]c2c1CN(Cc1ccc(F)cc1)CC2,i,1.25,/,/,
COCCN(C(=O)COC(=O)C(c1ccccc1)c1ccccc1)c1c(N)n(Cc2ccccc2)c(=O)[nH]c1=O,i,/,/,/,
CN(C)CCC(=O)C(Cc1ccccc1)c1ccccc1 (centres undefined),i,/,/,/,
O=C(CSc1nc2ccccc2o1)Nc1ccccc1N1CCOCC1,i,0.43,56.0%*,i,
COc1ccc(CCNC2CCc3ccccc3C2)cc1 (centres undefined),i,2.77,40.0%*,i,
N=c1c2c(-c3ccccc3)c(-c3ccccc3)n(Cc3ccco3)c2ncn1CCCn1ccnc1,i,/,32.0%*,64.5%*,
COc1ccc(C2NC(=O)NC(c3ccccc3)=C2c2nc3ccccc3s2)cc1 (centres undefined),i,2.04,/,/,
COc1cc(/C=C/c2ccc3cccc(O)c3n2)ccc1O,i,16.7*,i,141.5%*,CHO-K1 Tl ctr=7.5*;KCNQ1 pot spec=35.1*;KCNQ2 pot confirm=12.3*;Kir2-1 sel=-36.9;KCNQ2 W236L MoA=i
O=C(c1nnsc1S(=O)(=O)c1ccc(Cl)cc1)N1CCOCC1,i,5.03,/,/,
COc1nc(SC)nc(Cl)c1Cc1ccc(OC(C)C)cc1,i,/,/,/,
O=C(CCC1CCCCC1)NCc1cccs1,i,7.39*,i,i,CHO-K1 Tl ctr=54.1*;KCNQ1 pot spec=-11.7;KCNQ2 pot confirm=14.8*;Kir2-1 sel=-22.0;KCNQ2 W236L MoA=i
CC(C)N(C(=S)Nc1cccc(S(=O)(=O)N(C)C)c1)c1ccccc1,i,/,/,/,
c1ccc(-c2ccccc2OCCCCN2CCCCCC2)cc1,i,/,38.5%*,i,
CCCn1c(=S)[nH]c2sc3c(c2c1=O)CCCC3,i,10.1*,i,342.0%*,CHO-K1 Tl ctr=-5.3;KCNQ1 pot spec=40.5*;KCNQ2 pot confirm=26.6*;Kir2-1 sel=-6.5;KCNQ2 W236L MoA=i
CC1(C)Cc2c(cnn2-c2ccc(F)cc2)C(NC(=O)CN2CCCCC2=O)C1 (centres undefined),i,/,/,/,
Clc1cccc(/C=N/Nc2nnc(Cl)c3ccccc23)c1,i,/,/,/,
COc1ccccc1N1CCN(C(c2cccs2)C(C)NC(=O)c2ccncc2)CC1 (centres undefined),i,/,/,/,
CCOC(=O)c1ccc(NC(=O)C(C)NS(=O)(=O)c2ccc(OC)cc2)cc1 (centres undefined),i,5.81*,i,i,CHO-K1 Tl ctr=33.6*;KCNQ1 pot spec=-3.2;KCNQ2 pot confirm=-44.0;Kir2-1 sel=-38.6
O=C(Nc1cccc(C(=O)O)c1)/C(=C\c1ccccc1Cl)NC(=O)c1ccco1,i,0.77,/,/,
O=C(NCc1c(Cl)cccc1Oc1ccccc1)c1ccccc1,i,/,/,/,
SMILES,KCNQ2 block,KCNQ2 pot,Kir21 conf inh,HEK293 ctr,others
O=C(COC(=O)C1CC1)Nc1c(Cl)cccc1C(F)(F)F,i,/,/,/,
Fc1cccc(-c2cc3nc(-c4ccccc4)cc(N4CCC5(CC4)OCCO5)n3n2)c1,i,/,/,/,
O=C(CSc1nnc(-c2cccnc2)n1Cc1ccco1)c1ccc2ccccc2c1,i,/,/,/,
CCc1ccc(NC(=O)CNC(=O)[C@@H]2Cc3ccccc3CN2C(=O)OC(C)(C)C)cc1,i,0.14,/,/,
CCN1/C(=C/c2ccc3ccccc3[n+]2CCCS(=O)(=O)[O-])C=Cc2cc(C)ccc21,i,0.41,/,/,
CCC(=O)Nc1ccc(SC#N)cc1C,i,0.11,/,/,
COc1ccccc1-c1nnc(Nc2nc3c(OC)cccc3s2)o1,i,/,/,/,
O=C1NC(=O)/C(=C\c2ccc(OCc3ccccc3)cc2)S1,i,7.98*,i,i,CHO-K1 Tl ctr=-8.9;KCNQ1 pot spec=-31.6;KCNQ2 pot confirm=-13.3;Kir2-1 sel=-36.4
Cc1cccc(N2CCN(C(=S)NCCc3ccccc3)CC2)c1C,i,/,/,/,
CCOc1cc(/C=C2\C(=O)ON=C2c2ccccc2)cc(Br)c1O,i,2.03,i,45.5%*,
O=C(NC1CC1)C1CCN(C(=O)c2ccc(Cl)cc2Cl)CC1,i,1.35,/,/,
O=C1CC(O)(C(F)(F)F)Oc2c1ccc1ccccc21 (centres undefined),i,5.74*,i,248.5%*,CHO-K1 Tl ctr=-9.5;KCNQ1 pot spec=7.6*;KCNQ2 pot confirm=43.6*;Kir2-1 sel=-33.5;KCNQ2 W236L MoA=i
O=S(=O)(c1ccc2oc(=S)[nH]c2c1)N1CCCCC1,i,/,/,/,
COc1ccc(-n2cnc3scc(-c4ccccc4)c3c2=O)cc1,i,/,/,/,
Cc1ccc(C)c(N2CCN(C(=O)Cn3cccc3)CC2)c1,i,1.18,/,/,
Cc1ccc(Cl)c(OCCCCN(C)Cc2ccccc2)c1,i,/,19.5%*,i,
CN[C@H]1CC[C@@H](c2ccc(Cl)c(Cl)c2)c2ccccc21,i,/,32.0%*,i,
Cc1cc(C)c2nc(N3CCC(C(=O)NCC4CCCO4)CC3)sc2c1 (centres undefined),i,/,/,/,
C=CCn1c(SCc2c(C)noc2C)nc2cc(C(=O)O)ccc2c1=O,i,0.07,/,/,
